Several values for one entry are separate records, joined by “and”; a condition that tells them apart may be missing. Identical values can stand only once. Inconclusive results are not listed. Entries that show only a call come without a potency. Some structures have more than one record in an assay (separate samples or runs), and their calls can disagree. Activity calls are given as the source filed them. The call rests on the fitted dose curve; in most records, active means well fitted cell-killing curve with a large enough effect in the repeat runs (not every such curve was filed as active); inconclusive means weak or mixed curves, or effect the other way; inactive means no such curve, though single readings can be large or run the other way.
Potency means the concentration at half of the fitted maximal effect.

The nature of this experiment: qHTS assay to identify small molecule antagonists of the estrogen related receptor signaling pathway with the pleiotropic PPARgamma coactivator (PGC) from Tox21 10K library - cell viability counter screen (AID 1224840). Further: nearly all actives have a fitted effect of over 40% in size. The settings on record: PGC/ERR reporter cells viability, CellTiter-Fluor, 17.5 h; series mostly up to 92.4 µM; viability change, negative = cytotoxic: at the top concentration. The source says:
National Center for Advancing Translational Sciences [NCATS]
NIH Chemical Genomics Center [NCGC]
U.S. Environmental Protection Agency [EPA]
National Institutes of Environmental Health Sciences [NIEHS]
National Toxicology Program [NTP]
U.S. Food and Drug Administration [FDA]
Estrogen related receptors (ERRs), the first orphan nuclear receptors discovered, play an important role in the control of cellular energy metabolism. ERRs are required for high-energy production in response to the environmental challenges. The pleiotropic PPARgamma coactivator (PGC) is a major partner of ERR and a key regulator in energy homeostasis. Together they have been implicated in the etiology of metabolic disorders such as Type 2 diabetes and metabolic syndrome. ERR-alpha was also identified as an adverse marker for breast cancer progression; ERR-alpha-positive tumors have a poor prognosis. To screen and to identify environmental compounds that perturb the ERR and PGC/ERR signaling pathways could provide valuable information for potential therapeutic or preventive measures in the treatment of metabolic disease. To differentiate true PGC/ERR antagonists or agonist from cytotoxic substances, the assay is multiplexed with cell viability assay.
Tox21 Assay Protocol Summary:
The PGC/ERR cells were dispensed at 2,000 cells/5 ul/well in 1536-well white plates using a Multidrop dispenser. After the assay plates were incubated at a 37 C/5% CO2 incubator for 6 hours, 23 nL of compounds dissolved in DMSO, positive and negative controls or DMSO only was transferred to the assay plate by a pin tool. The plates were incubated at 37 C for 17.5 hours. 1 ul/well of CellTiter-Fluor reagent was added into the assay plates using a Flying Reagent Dispenser. After 30-minute incubation at 37 C/5% CO2, the fluorescence intensity in the plates was measured using a ViewLux plate reader.
Take `CC(C)[N+](C)(CCOC(=O)C1c2ccccc2Oc2ccccc21)C(C)C`: the Potency entry was “inactive”.
As for `CCc1cccc2c3c([nH]c12)C(CC)(CC(=O)O)OCC3` (stereo not given), the Potency result was “inactive”.
Same read-out and setting: the result for `NCCN` reads “inactive”.
For the compound `O=C(O)CCCC(=O)O`, the Potency result was “inactive”.
Same read-out and setting: the result for `CCCCCC=O` reads “inactive”; that for `CC(=O)Oc1ccc(C(c2ccc(OC(C)=O)cc2)c2ccccn2)cc1`, “inactive”; that for `CC[C@]12CCCN3CCc4c(n(c5ccccc45)[C@@](O)(C(=O)OC)C1)[C@@H]32`, “inactive”.
As for `Cc1ccc([N+](=O)[O-])c(C)c1`, the Potency was 21.7 µM (active) and inactive.
Still for that read-out and setting: the result for `CCCOCCO` reads “inactive”; that for `O=C1CCc2ccccc2O1`, “inactive”.
Take `CC(=O)O[C@]1(C(C)=O)CC[C@H]2[C@@H]3C=C(Cl)C4=CC(=O)CC[C@]4(C)[C@H]3CC[C@@]21C`: the “viability change, negative = cytotoxic” value was -9.62% [at 42.5 µM] (inactive).
Regarding `CC(=O)[C@@]1(O)CC[C@H]2[C@@H]3C[C@H](C)C4=CC(=O)C=C[C@]4(C)[C@@]3(F)[C@@H](O)C[C@@]21C`, the Potency result is “inactive”.
The same measure, in the same setting: the result for `NC[C@H](O)c1ccc(O)c(O)c1` reads “inactive”.
Turning to `CC(=O)O[C@]1(C(C)=O)CC[C@H]2[C@@H]3C=C(C)C4=CC(=O)CC[C@]4(C)[C@H]3CC[C@@]21C`, the Potency entry was “inactive”.
Take `Cc1ccc(/C(=C\CN2CCCC2)c2ccccn2)cc1`: the “viability change, negative = cytotoxic” value is -0.79% [at 42.5 µM] (inactive).
Regarding `Cc1ccc(S(=O)(=O)NCl)cc1`, the Potency result is “inactive”.
On the same count and under the same terms, the result for `Cc1ccc(N)c([N+](=O)[O-])c1` reads “inactive”; that for `c1ccc2c(c1)ccc1ncccc12`, “inactive”; that for `C=C[Si](OCCOC)(OCCOC)OCCOC`, “inactive”.
Regarding `C[C@]12CC[C@@H]3c4ccc(O)cc4CC[C@H]3[C@@H]1CC[C@H]2O`, the “viability change, negative = cytotoxic” value is -22.2% (inactive).
As to `O=C(O)c1cc(=O)[nH]c(=O)[nH]1`, the Potency result is “inactive”.
On the same count and under the same terms, the result for `O=C(O)COCCN1CCN(C(c2ccccc2)c2ccc(Cl)cc2)CC1` (stereo not given) reads “inactive”; that for `c1ccc2cc3ccccc3cc2c1`, “inactive”; that for `CC(=O)OC(C)C`, “inactive”.
Take `CN(C)CCCN1c2ccccc2Sc2ccc(Cl)cc21`: the Potency was 48.6 µM (active) and 26.6 µM (active).
`CCC(Cc1c(I)cc(I)c(N)c1I)C(=O)O` (stereo not given): the Potency entry was “inactive”.
On to `CCCN1C=CN(C)C1`, for which the Potency entry is “inactive”.
Same read-out and setting: the result for `Oc1c(Cl)ccc(Cl)c1Cl` reads “inactive”; that for `CC(C)(Oc1ccc(Cl)cc1)C(=O)O`, “inactive”.
Turning to `CCC/C=C/C=O`, the Potency result is “inactive”.
In the case of `CCC(=O)O[C@H]1[C@H](O[C@@H]2[C@@H](C)[C@H](O[C@H]3C[C@@](C)(OC)[C@@H](O)[C@H](C)O3)[C@@H](C)C(=O)O[C@H](CC)[C@@](C)(O)[C@H](O)[C@@H](C)C(=O)[C@H](C)C[C@@]2(C)O)O[C@H](C)C[C@@H]1N(C)C`, the “viability change, negative = cytotoxic” value is 2.42% [at 42.5 µM] (inactive).
Take `C/C=C/C(=O)N(CC)c1ccccc1C`: the Potency entry is “inactive”.
Same read-out and setting: the result for `COCCOCCOCCO` reads “inactive”.
Same read-out and setting: the result for `CC1(C)O[C@@H]2C[C@H]3[C@@H]4C[C@H](F)C5=CC(=O)C=C[C@]5(C)[C@@]4(F)[C@@H](O)C[C@]3(C)[C@]2(C(=O)CO)O1` reads “inactive”.
The same measure, in the same setting: the result for `NCCOCCO` reads “inactive”; that for `Cc1ccc(C)c(O)c1`, “inactive”.
`CCCCCCCCCCC(CO)CCCCCCCC` (stereo not given): the Potency entry is “inactive”.
For `CN(C)C`, the Potency entry is “inactive”.
On to `O=Cc1ccccc1C=O`, for which the “viability change, negative = cytotoxic” value was 11.2% [at 42.5 µM] (inactive).
On to `Cc1ccc(C(C)(C)C)cc1`, for which the Potency result is “inactive”.

These data come from PubChem BioAssay (Tox21).
